Compound activity deposited in PubChem by several laboratories.
Only some compounds are listed: those with a hit (about 2.9% of all), similar ones and a draw of the others.
FBA Mtb inh – Mtb fructose-bisphosphate aldolase inhibition; inhibition, % at 1 µM; AID 588726; 360,000 tested, 2.3% active; P9WQA3; purified M. tuberculosis FBA, fluorescence read-out; in the data active = inhibition above about 27%
Target sequence (P9WQA3 whole entry, looked up): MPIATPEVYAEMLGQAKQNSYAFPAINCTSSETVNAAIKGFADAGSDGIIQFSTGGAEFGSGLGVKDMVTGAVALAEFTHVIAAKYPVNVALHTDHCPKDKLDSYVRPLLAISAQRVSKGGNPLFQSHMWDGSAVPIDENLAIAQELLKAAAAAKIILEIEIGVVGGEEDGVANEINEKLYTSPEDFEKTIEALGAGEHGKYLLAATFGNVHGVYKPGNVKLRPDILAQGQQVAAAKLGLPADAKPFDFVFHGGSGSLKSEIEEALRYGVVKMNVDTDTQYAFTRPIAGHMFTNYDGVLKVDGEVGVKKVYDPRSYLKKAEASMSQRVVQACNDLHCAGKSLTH
BioA inh – inhibitors of Mycobacterium tuberculosis BioA enzyme. 360,000 tested, 0.096% active. purified M. tuberculosis BioA enzyme, plate reader. inhibition, % at 9.99 µM; in the data active = inhibition above about 40%
Mtb hypoxia rep – Mtb hypoxia fluorescent reporter inhibition. M. tuberculosis hypoxia-regulated fluorescent reporter, fluorescence. fluorescence inhibition, % (test concentration not listed). 300,000 tested, 0.1% active; in the data active = fluorescence inhibition mostly above about 23%, no sharp cut-off; inactive = mostly below about 17%
GDH-TPI counter – inhibits GDH-TPI coupling enzymes, artifact for Mtb FBA screen | inhibition, % at 4.8 µM | GDH-TPI coupled enzyme counterscreen, NADH absorbance | 360,000 tested, 1.2% active; in the data active = inhibition above about 30%
FadD28 binding – M. tuberculosis FadD28 bisubstrate binding inhibition. FadD28 bisubstrate probe binding, fluorescence polarization. inhibition, % at 12.5 µM. 360,000 tested, 0.22% active. AID 588549; in the data active = inhibition above about 8.5%, passing the limit was not always enough
Of the large screens only hits and unclear results are named; the others gave an inactive call.

N#CC(=Cc1cccs1)C(=O)Nc1nccs1	none (no result: FBA Mtb inh, BioA inh, GDH-TPI counter, FadD28 binding)
C[C@H](CO)N1C[C@H](C)[C@H](CN(C)Cc2ccc(C(=O)O)cc2)Oc2ccc(NS(=O)(=O)c3ccc(Cl)cc3)cc2C1=O	none (no result: FBA Mtb inh, Mtb hypoxia rep, GDH-TPI counter, FadD28 binding)
Cc1ccc2oc(-c3ccco3)cc(=O)c2c1	FBA Mtb inh 123, GDH-TPI counter 31 (no result: BioA inh)
COc1ccc(S(=O)(=O)N(C)C[C@H]2Oc3ccc(N(C)C)cc3C(=O)N([C@H](C)CO)C[C@H]2C)cc1	none (no result: FBA Mtb inh, Mtb hypoxia rep, GDH-TPI counter, FadD28 binding)
O=C(Cc1ccc(Cl)cc1)NN=Cc1cccc(O)c1	none (no result: FBA Mtb inh, BioA inh, GDH-TPI counter, FadD28 binding)
CCCc1cc(NCCN(C)C)n2c(nc3ccccc32)c1C#N	FBA Mtb inh 162
CC(C)n1c(O)c(C=NCc2ccccc2)c(=O)[nH]c1=S	GDH-TPI counter 39.9 (no result: BioA inh)
CCNC(=O)/C(C#N)=C/c1c(N2CCCCCC2)nc2ccccn2c1=O	FBA Mtb inh 135.2
CC(=O)Nc1ccccc1-c1cccc2nccn12	FBA Mtb inh 125.1 (no result: Mtb hypoxia rep)
CCN(CC)S(=O)(=O)c1cccc(-c2csc(C)n2)c1	none (no result: BioA inh)
Cc1noc(/C=C/N(C)C)c1S(=O)(=O)N1CCC(C(=O)NC(C)(C)C)CC1	GDH-TPI counter 41.0
O=C(NN=Cc1ccc(N(CCCl)CCCl)cc1)c1cc(=O)[nH]c(=O)[nH]1	GDH-TPI counter 50
COc1cc(C(C#N)N2CCOCC2)ccc1O (stereo not drawn)	GDH-TPI counter 36.8
O=C(O)c1ccc(N/N=C/c2ccc3nccnc3c2)cc1	none (no result: BioA inh, Mtb hypoxia rep)
CC(C)NC(=O)Nc1cccc2c1O[C@H](CN(C)C(=O)Nc1ccc(C(F)(F)F)cc1)[C@@H](C)CN([C@@H](C)CO)C2=O	none (no result: FBA Mtb inh, Mtb hypoxia rep, GDH-TPI counter, FadD28 binding)
O=C(O)c1ccc(N/N=C/c2cccc(C(F)(F)F)c2)cc1	none (no result: Mtb hypoxia rep)
CCCc1cc(=O)oc2cc(C)cc(O)c12	none
Oc1ccc(/C=N/N=C/c2ccc(O)c(O)c2)cc1O	GDH-TPI counter 43.1 (no result: Mtb hypoxia rep)
COc1ccc(N2CCN(c3ncnc4c3[nH]c3ccccc34)CC2)cc1	none (no result: BioA inh)
Cc1ccc(S(=O)(=O)NN2C(=O)/C(=C/c3cccs3)SC2=S)cc1	GDH-TPI counter 31.2
COc1cccc(-c2nnc(NC(=O)c3ccco3)s2)c1	GDH-TPI counter 41.2
CC1OC(OC2C(=O)c3c(O)cc(O)cc3OC2c2ccc(O)c(O)c2)C(O)C(O)C1O (stereo not drawn)	none (no result: FBA Mtb inh, BioA inh, GDH-TPI counter, FadD28 binding)
C[C@@H]1CN([C@@H](C)CO)C(=O)c2cccc(NS(=O)(=O)c3ccccc3)c2O[C@H]1CN(C)C(=O)Nc1ccc(C(F)(F)F)cc1	none (no result: FBA Mtb inh, Mtb hypoxia rep, GDH-TPI counter, FadD28 binding)
Cc1cccc(/C=N\Nc2cn[nH]c(=O)c2Cl)c1	GDH-TPI counter 43.7 (no result: Mtb hypoxia rep)
COCC#Cc1cnc2c(c1)C(=O)N([C@@H](C)CO)C[C@H](C)[C@H](CN(C)C(=O)C1CC1)O2	none (no result: FBA Mtb inh, Mtb hypoxia rep, GDH-TPI counter, FadD28 binding)
COc1ccc(C#Cc2cnc3c(c2)C(=O)N([C@@H](C)CO)C[C@@H](C)[C@H](CN(C)C(=O)CC2CC2)O3)cc1	none (no result: FBA Mtb inh, Mtb hypoxia rep, GDH-TPI counter, FadD28 binding)
CC(=O)N(C)c1ccc(N=Nc2c(C)[nH]n(-c3ccccc3)c2=O)cc1	none
O=C(N/N=C/c1ccc(O)cc1O)C(=O)N/N=C/c1ccc(O)cc1O	GDH-TPI counter 41 (no result: Mtb hypoxia rep)
NC(=O)[C@@H]1CCCNc2c(I)cc([N+](=O)[O-])cc2C(=O)N[C@@H](CCC(=O)O)C(=O)N[C@@H](CO)C(=O)N1	GDH-TPI counter 35.3 (no result: Mtb hypoxia rep)
CC(/C=N/NC(=O)Cn1cnc2c1c(=O)n(C)c(=O)n2C)=C\c1ccco1	GDH-TPI counter 41.4 (no result: Mtb hypoxia rep)
COCCNc1nc(NCCCN2CCCC2=O)c2sc(-c3ccccc3)cc2n1	GDH-TPI counter 31.4 (no result: Mtb hypoxia rep)
CC1OC23CCCCC2C(C#N)(C(=N)O3)C1(C#N)C#N (stereo not drawn)	none (no result: BioA inh)
Cn1ccc2c(-c3ccc(CO)cc3)cc3c(c21)C1CCC3O1 (stereo not drawn)	FBA Mtb inh active (no result: Mtb hypoxia rep, GDH-TPI counter)
CC(C)NC(=O)Nc1ccc2c(c1)C(=O)N([C@@H](C)CO)C[C@@H](C)[C@@H](CN(C)S(=O)(=O)c1ccc(Cl)cc1)OCCCC[C@@H](C)O2	none (no result: FBA Mtb inh, Mtb hypoxia rep, GDH-TPI counter, FadD28 binding)
O=C(Nc1nnc(SCc2ccc(F)cc2)s1)c1ccco1	GDH-TPI counter 41.0
COc1cc(C2Oc3cc(C4Oc5cc(O)cc(O)c5C(=O)C4O)ccc3OC2CO)ccc1O (stereo not drawn)	GDH-TPI counter 36
O=C(COc1ccc(/C=N/NC(=O)c2ccccc2O)cc1)Nc1ccc([N+](=O)[O-])cc1	GDH-TPI counter 37.8 (no result: Mtb hypoxia rep)
C[C@@H]1CCCCO[C@H](CN(C)C(=O)c2ccncc2)[C@@H](C)CN([C@H](C)CO)C(=O)c2cc(NC(=O)Cc3ccccc3)ccc2O1	none (no result: FBA Mtb inh, Mtb hypoxia rep, GDH-TPI counter, FadD28 binding)
O=c1ccc2cc(OC3OC(CO)C(O)C(O)C3O)c(O)cc2o1 (stereo not drawn)	none (no result: FBA Mtb inh, BioA inh, GDH-TPI counter, FadD28 binding)
O=C(C[C@H]1CC[C@H]2[C@@H](COC[C@H](O)CN2Cc2nccs2)O1)NCc1ccccc1F	none (no result: FBA Mtb inh, Mtb hypoxia rep, GDH-TPI counter, FadD28 binding)
